Compound activity deposited in PubChem BioAssay by National Center for Advancing Translational Sciences (NCATS).
HT1080NT lethal – qHTS for induction of synthetic lethality in tumor cells producing 2HG: qHTS for the HT-1080-NT fibrosarcoma cell line; HT-1080-NT fibrosarcoma viability, CellTiter-Glo ATP luminescence, 48 h; Potency, µM (doses to about 46.1 µM), for inactives: at the top dose activity, negative = less viability, actives largely listed as cytotoxic; actives 1.6% (n = 360,000); AID 686970, 2013;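 further: NT is the 2HG producing partner of a matched IDH1 knockdown line; potency means the concentration at half of the fitted maximal effect; 0% = DMSO-treated cells and -100% = media-only wells without cells; nearly all actives have a fitted effect of over 55% in size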
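Viability of the 2HG-overproducing fibrosarcoma line after 48 hours of compound exposure at 37 degrees C was determined by luminescence with CellTiter-Glo, and concentration-effect curves were then fitted and categorized.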
TDP1 cell noCPT – qHTS for Inhibitors of human tyrosyl-DNA phosphodiesterase 1 (TDP1): qHTS in cells in absence of CPT; DT40 Tdp1-/- hTDP1 cells, no CPT, ATP luminescence, 48 h; Potency, µM (titrated, usually from 46.2 µM), inactives show top-dose activity change, negative = growth inhibition, hits mostly inhibitors; actives 15% (n = 420,000); AID 686978, 2013; further: potency means the concentration at half of the fitted maximal effect; nearly all actives have a fitted effect of over 55% in size
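Growth kinetics read by CellTiter-Glo luminescence after ≥48 hr at 37 °C. Cells: DT40 Tdp1-/- stably carrying human TDP1, 400 per well, compound exposure in the absence of CPT (DMSO vehicle).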
DT40 TDP1 CPT – qHTS for Inhibitors of human tyrosyl-DNA phosphodiesterase 1 (TDP1): qHTS in cells in presence of CPT; chicken DT40 Tdp1-/-;hTDP1 cells + 20 nM CPT, ATP luminescence, 48 h; Potency, µM (highest dose often 46.2 µM), for the others: at the top dose activity change, negative = growth inhibition, usual class: inhibitors; actives 12% (n = 420,000); further: potency means the concentration at half of the fitted maximal effect; nearly all actives have a fitted effect of over 55% in size
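Cell growth measured by CellTiter-Glo luminescence after a minimum 48 h, 37 C compound exposure with 20 nM CPT in Tdp1-knockout DT40 cells stably expressing hTDP1, seeded 400/well; qHTS titration format.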
IL1B secr inh – qHTS for Inhibitors of Inflammasome Signaling: IL-1-beta AlphaLISA Primary Screen | actives 4.7% (n = 360,000) | THP-1 LPS/ATP IL-1B secretion, AlphaLISA, 16 h; hits give low values | activity change, % at 57.5 µM; in the data active means activity change below about -50%; inconclusive means mostly about -30% to -49%
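THP-1 cells pretreated 1 hr with compounds (up to 57.5 uM final), then stimulated with LPS (250 ng/mL final) plus ATP (1.25 mM final); secreted IL-1B measured by AlphaLISA after 16 hr, decreased signal indicating inhibition.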
HT1080 IDH1KD tx – qHTS for induction of synthetic lethality in tumor cells producing 2HG: qHTS for the HT-1080-IDH1KD cell line | HT-1080 IDH1 knockdown viability, ATP luminescence, 48 h | Potency, µM (doses to about 46.1 µM), for the others: at the top dose activity, negative = toxicity, usual class: cytotoxic | actives 2% (n = 360,000) | AID 686971, 2013;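 further: potency means the concentration at half of the fitted maximal effect; 0% = DMSO wells and -100% = cell-free medium wells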
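Using the IDH1-knockdown HT-1080 line run in the same batch and compound series as the NT line, viability after 48 h at 37 °C was determined by CellTiter-Glo luminescence and expressed as % activity.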
Starred values were filed as active, the others as inactive; ? = inconclusive; . = no result given; [ ] = another dose, or the depositor's remark. This is a sample that favours compounds with a hit; in the whole collection about 19% have one here. Unless noted, the call rests on the fitted dose curve; in most records, active means well fitted curve in the direction sought with a large enough effect; inconclusive means small, poorly fitted or top-dose-only effect, or another doubt; inactive means no such curve, though single readings can be large; an effect the other way counts as inactive or inconclusive. Unless noted, on the % scale 0 is the no-effect control and ±100 the full control effect.

SMILES | HT1080NT lethal | TDP1 cell noCPT | DT40 TDP1 CPT | IL1B secr inh | HT1080 IDH1KD tx
O=S(=O)(c1ccc2nc(Nc3cccc(F)c3)ccc2c1)N1CCCC1 | . | ? | 23.1µM* | . | .
C=CCn1c(SCC(=O)Nc2c(C)cccc2C)nnc1-c1cnccn1 | 1.7% | -6.0% | -15.3% | -0.3 | -14.3%
COc1ccc(-c2nn(C)c3sc(C(=O)NCc4ccco4)cc23)cc1OC | ? | 20.6µM* | ? | -5.1 | 21.3%
COc1ccc(N2CCN(CCCNC(=O)c3cnn(-c4ccc(C)cc4)c3-n3cccc3)CC2)cc1 | . | 5.17µM* | 5.8µM* | . | .
CSCC[C@@H](C(=O)NCCCCCCCCCCC(=O)N1CCN(C(=O)OC(C)(C)C)CC1)n1cc(CCO)nn1 | ? | 14.6µM* | 20.6µM* | -5.8 | -0.3%
CCOC(=O)C1=C(NC(=S)NC(=O)c2ccccc2)c2ccccc2CC1C(C)C (stereo not given) | ? | 23.1µM* | ? | -18.8 | ?
O=c1c(-c2cccs2)nc2cnc(Oc3cccc(Cl)c3)nc2n1C1CC1 | . | -17.1% | -0.9% | . | .
OCCN=c1cc(-c2ccccc2)oc2ccc(Cl)cc12 | -29.9% | 16.4µM* | ? | -70.3* | -26.1%
CCN1C(=O)C(O)(C2COC(C)(C)CC2=O)c2cc(Br)ccc21 (stereo not given) | 15.8µM* | 1.16µM* | 1.3µM* | -8.7 | ?
CCOC(=O)c1sc(NC(=O)CN2C(=O)NC3(CC(C)CC(C)(C)C3)C2=O)c(C(=O)OCC)c1C (stereo not given) | 9.8% | 10.3µM* | 9.2µM* | ? | 6.1%
O=C(CCCCn1c(=O)c2ccccc2n(Cc2ccc(F)cc2)c1=O)NCc1ccco1 | 18.4µM* | 14.6µM* | 16.4µM* | -3.8 | -15.0%[9.24 µM]
CC(C)(C)OC(=O)[C@H](Cc1ccccc1)NC(=O)c1[nH]cnc1C(=O)Nc1cccc(Cl)c1 | ? | ? | ? | -51.4* | ?
O=S1(=O)CC(O)C(N=Nc2c(O)n(Cc3ccccc3)c3ccccc23)C1 (stereo not given) | -5.6% | 11.6µM* | 16.4µM* | -2.3 | -15.6%
CCOC(=O)N1CCN(C(=O)CSc2cc(C)nc3c(-c4ccccc4OC)c(C)nn23)CC1 | 10µM* | 16.4µM* | 23.1µM* | -10.0 | 11.2µM*
CCOC(=O)N1CCN(S(=O)(=O)c2ccc(C)cc2)CC1 | 4.4% | -15.5% | -7.0% | 1.7 | 8.6%
CCc1ccc2nc3c(c(C(=O)O)c2c1)CCC3 | 0.0% | -3.8% | -9.5% | 10.6 | 2.1%
CC(C)CN(C(=O)COC(=O)c1cccc2ccccc12)c1c(N)n(Cc2ccccc2)c(=O)[nH]c1=O | -0.4% | 16.4µM* | ? | -2.5 | 0.6%
O=C(C1CC1)N1CCN=C1SCc1ccccc1Cl | -24.8% | -18.4% | -20.8% | -2.8 | -4.8%
CCn1nc(C)c(CCN(C)C(=O)Nc2cc(OC)c(OC)c(OC)c2)c1C | . | -12.4% | -0.6% | . | .
COC(=O)CC1[C@@]2(C)C[C@@]34OC5(C)OC6(CC[C@@]7(C)C(c8ccoc8)OC(=O)C(C(C)=O)C7[C@]6(O5)C(O)[C@@]3(O)C2O)[C@]14C (stereo not given in full) | . | 1.6% | -10.0% | . | .
Cc1cccc(C)c1OCc1cc(C(=O)N2CCC(c3ccncc3)CC2)no1 | ? | 5.17µM* | 9.2µM* | -67.8* | -18.7%
CN(C(=O)c1ccc(-c2ccccc2)cc1)C1CCCCC1 | -16.4% | ? | ? | ? | ?
CN(C)C(=O)CCc1ccc2c3c([nH]c2c1)[C@]1(C)[C@@H](C(=O)N2CCOCC2)C[C@H](CC(=O)NCC24CC5CC(CC(C5)C2)C4)C(=O)N1CC3 | -5.1% | ? | 14.6µM* | -15.7 | -18.7%
O=C(Nc1ccc2ccccc2n1)c1ccccc1Br | -20.7% | -13.5% | 0.5% | 30.2 | -23.5%
O=C(CCC(=O)N1CCSc2ccccc21)NC1CCCCC1 | 6.3% | -27.3% | ? | -5.6 | 8.9%
SMILES | HT1080NT lethal | TDP1 cell noCPT | DT40 TDP1 CPT | IL1B secr inh | HT1080 IDH1KD tx
CCOC(=O)C1(C)NC(c2ccc(OC)c(OC)c2)C2C(=O)N(CC)C(=O)C21 (stereo not given) | 17.2% | -11.9% | -11.9% | 17.6 | 21.0%
c1ccc(CNc2ncnc3c2cnn3-c2ccccc2)cc1 | ? | 4.61µM* | 5.8µM* | 40.7 | ?
COc1cc(C(=O)Nc2ccc3nc(N4CCOCC4)sc3c2)cc(OC)c1OC | 6.5% | ? | ? | 62.3 | -1.6%
COc1ccccc1N1CCN(C(=O)c2oc3cc(C)cc(C)c3c2C)CC1 | -2.0% | 25.9µM* | ? | 0.8 | -14.8%
O=C1NC[C@H](Cc2ccccc2)N(C[C@@H]2CCCN2C[C@H](Cc2ccc(O)cc2)N2C[C@H](Cc3ccccc3)N(CC3CCCCCC3)C(=O)C2=O)C1=O | ? | ? | ? | -82.6* | ?
CN(Cc1ccccc1)C(=O)[C@@H]1CCCN1C(=O)[C@@H]1CCCN1C(=O)c1cccc(Cl)c1 | 12.3% | -14.2% | -18.8% | -17.3 | 25.2%
Cc1ccc(NC(=O)CN2C(=O)c3ccccc3S2(=O)=O)cc1C | -4.0% | 9.4% | 2.1% | 20.6 | -15.0%
CCOc1ccc(C(=O)n2cc(C(=O)OC)c3ccccc32)cc1 | -15.0% | 13µM* | ? | 1.6 | ?
Nc1ccc(C(=O)Nc2ccc(Nc3ccncc3)cc2)cc1 | -2.8% | 29.1µM* | ? | -2.2 | -4.4%
C[C@@H](c1ccccc1)N1C[C@@H](COCc2ccccc2)Oc2cc(N3CC[C@@H](N(C)C)C3)ccc2S1(=O)=O | 18.4µM* | 14.6µM* | ? | -11.9 | 23.1µM*
Cc1nc2c(nc1C)C(=O)c1ccccc1C2=O | ? | 4.61µM* | 3.66µM* | -27.9 | 18.4µM*
CCOC(=O)N1CCc2c(sc3c2c(=O)n(Cc2ccccc2)c(=O)n3Cc2ccccc2F)C1 | -2.3% | ? | ? | 24.7 | 2.9%
OC(c1ccccc1)c1nc(-c2ccc(Cl)cc2)cs1 (stereo not given) | ? | ? | ? | 2.2 | ?
COc1cccc(-c2cccc(NC(=O)C3CCN(Cc4nccs4)CC3)c2)c1 | 3.0% | -2.4% | 13.6% | 2.3 | 5.7%
